In PubChem BioAssay (Tox21):
Inconclusive results are not listed. Entries that show only a call come without a potency. Unmarked numbers belong to inactive results. Calls of active or inactive are those of the source. Calls follow the shape of the full dose curve.

What follows are molecules tested against Beta-2 adrenergic receptor (Homo sapiens) (UniProt P07550) (assay: Adrenergic beta2 receptor (ADRB2) small molecule agonists, cell-based qHTS assay (AID 1963593;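 also: CHO cells stably overexpressing human ADRB2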)). Conditions: CHO-ADRB2 cells, cAMP HTRF, 30 min; series mostly up to 42.5 µM.
Chain of Beta-2 adrenergic receptor (Homo sapiens) (P07550 whole entry, looked up): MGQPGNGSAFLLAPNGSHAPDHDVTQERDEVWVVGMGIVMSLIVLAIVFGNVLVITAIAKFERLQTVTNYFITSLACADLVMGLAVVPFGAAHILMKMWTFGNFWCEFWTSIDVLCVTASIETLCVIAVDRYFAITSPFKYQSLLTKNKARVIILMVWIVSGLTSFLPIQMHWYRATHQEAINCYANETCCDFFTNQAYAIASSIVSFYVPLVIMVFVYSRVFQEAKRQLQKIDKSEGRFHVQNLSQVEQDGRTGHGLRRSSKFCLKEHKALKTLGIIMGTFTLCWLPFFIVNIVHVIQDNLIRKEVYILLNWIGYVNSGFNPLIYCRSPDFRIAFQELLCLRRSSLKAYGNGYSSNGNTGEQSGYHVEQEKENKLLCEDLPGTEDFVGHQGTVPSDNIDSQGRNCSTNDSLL
Procedure, shortened: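 CHO cells stably over-expressing ADRB2 were plated overnight at 37C, then dosed with compounds plus a stimulation mix containing 100uM IBMX and 25uM Ro-20-1724 for 0.5hr at room temperature. cAMP was measured by HTRF competition, 1hr.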
With `CC[N+](CC)(CC)CCOc1cccc(OCC[N+](CC)(CC)CC)c1OCC[N+](CC)(CC)CC` the Potency was “inactive”.
For `C[C@@H]1C[C@H]2[C@@H]3CCC4=CC(=O)C=C[C@]4(C)[C@@]3(F)[C@@H](O)C[C@]2(C)[C@H]1C(=O)CO`, the Potency was “inactive”.
`C[C@H]1C[C@H]2[C@@H]3CCC4=CC(=O)C=C[C@]4(C)[C@@]3(F)[C@@H](O)C[C@]2(C)[C@@]1(O)C(=O)COP(=O)(O)O` was tested, and the Potency was “inactive”.
With `CCOC(=O)OC(C)OC1=C(C(=O)Nc2ccccn2)N(C)S(=O)(=O)c2ccccc21` (stereo unspecified) the Potency was “inactive”.
In the case of `C[N+](C)(C)CC(O)CC(=O)[O-]` (stereo unspecified), the Potency is reported as “inactive”.
In the case of `Cc1cccc(C)c1OCC(C)N` (stereo unspecified), the Potency is reported as “inactive”.
For `CC1=NS(=O)(=O)c2cc(Cl)ccc2N1`, the Potency was “inactive”.
With `CC[C@H]1OC(=O)[C@H](C)[C@@H](O[C@H]2C[C@@](C)(OC)[C@@H](O)[C@H](C)O2)[C@H](C)[C@@H](O[C@@H]2O[C@H](C)C[C@H](N(C)C)[C@H]2O)[C@](C)(OC)C[C@@H](C)C(=O)[C@H](C)[C@@H](O)[C@]1(C)O` the Potency was “inactive”.
`CC[C@H]1OC(=O)[C@H](C)[C@@H](O[C@H]2C[C@@](C)(OC)[C@@H](O)[C@H](C)O2)[C@H](C)[C@@H](O[C@@H]2O[C@H](C)C[C@H](N(C)C)[C@H]2O)[C@](C)(O)C[C@@H](C)C(=O)[C@H](C)[C@@H](O)[C@]1(C)O` was tested, and the Potency was “inactive”.
`NCCCNCCSP(=O)(O)O` showed an activation of -33.3% [at 8.39 µM].
With `COC(=O)[C@@H]1[C@H]2C[C@H]3c4[nH]c5ccccc5c4CCN3C[C@@H]2CC[C@@H]1O` the Potency was “inactive”.
